{
  "source": "the supplement of paper PMC12067093",
  "about": "“Discovery and optimisation of a covalent ligand for TRIM25 and its application to targeted protein ubiquitination” (Chemical Science, 2025)",
  "note": "Of roughly 21,000 targets only a part is listed; those with the largest changes were picked by preference.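 Further: competitive chemoproteomic profiling in live THP-1 cells with an iodoacetamide desthiobiotin (IA-DTB) probe, comparing probe-labelled peptide intensities in compound-treated cells against DMSO-treated controls.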",
  "data": [
    {"compound": "CC1Cc2ccccc2N1C(=O)C1CCCN(C1)C(=O)CCl (mixture of isomers) [TRIM25 ligand 11 (diastereomer mixture)]", "assay": "probe-labelled cysteine peptide fold change vs DMSO (competition) (log2 fold change); higher = less target engagement (more negative = stronger competition)", "details": "10 µM; THP-1; incubation time: 4 h", "values": [
      {"target": "SLC25A16_P16260_246_THVNLLCGGVAGAIAQTISYPFDVTR (UniProt P16260)", "probe-labelled cysteine peptide fold change": 0.365},
      {"target": "RPS2_P15880_222_KLLMMAGIDDCYTSAR (UniProt P15880)", "probe-labelled cysteine peptide fold change": -0.59},
      {"target": "SAMD4B_Q5PRF9_20_GWNECEQTVALLSLLK<|>SAMD4A_Q9UPU9_20_GWNECEQTVALLSLLK (UniProt Q9UPU9+Q5PRF9)", "probe-labelled cysteine peptide fold change": -0.204},
      {"target": "RREB1_Q92766_291_DAMGRPFIQNNPSIPAGFHDLGFTDFSCR (UniProt Q92766)", "sequence (Q92766 whole entry, looked up)": "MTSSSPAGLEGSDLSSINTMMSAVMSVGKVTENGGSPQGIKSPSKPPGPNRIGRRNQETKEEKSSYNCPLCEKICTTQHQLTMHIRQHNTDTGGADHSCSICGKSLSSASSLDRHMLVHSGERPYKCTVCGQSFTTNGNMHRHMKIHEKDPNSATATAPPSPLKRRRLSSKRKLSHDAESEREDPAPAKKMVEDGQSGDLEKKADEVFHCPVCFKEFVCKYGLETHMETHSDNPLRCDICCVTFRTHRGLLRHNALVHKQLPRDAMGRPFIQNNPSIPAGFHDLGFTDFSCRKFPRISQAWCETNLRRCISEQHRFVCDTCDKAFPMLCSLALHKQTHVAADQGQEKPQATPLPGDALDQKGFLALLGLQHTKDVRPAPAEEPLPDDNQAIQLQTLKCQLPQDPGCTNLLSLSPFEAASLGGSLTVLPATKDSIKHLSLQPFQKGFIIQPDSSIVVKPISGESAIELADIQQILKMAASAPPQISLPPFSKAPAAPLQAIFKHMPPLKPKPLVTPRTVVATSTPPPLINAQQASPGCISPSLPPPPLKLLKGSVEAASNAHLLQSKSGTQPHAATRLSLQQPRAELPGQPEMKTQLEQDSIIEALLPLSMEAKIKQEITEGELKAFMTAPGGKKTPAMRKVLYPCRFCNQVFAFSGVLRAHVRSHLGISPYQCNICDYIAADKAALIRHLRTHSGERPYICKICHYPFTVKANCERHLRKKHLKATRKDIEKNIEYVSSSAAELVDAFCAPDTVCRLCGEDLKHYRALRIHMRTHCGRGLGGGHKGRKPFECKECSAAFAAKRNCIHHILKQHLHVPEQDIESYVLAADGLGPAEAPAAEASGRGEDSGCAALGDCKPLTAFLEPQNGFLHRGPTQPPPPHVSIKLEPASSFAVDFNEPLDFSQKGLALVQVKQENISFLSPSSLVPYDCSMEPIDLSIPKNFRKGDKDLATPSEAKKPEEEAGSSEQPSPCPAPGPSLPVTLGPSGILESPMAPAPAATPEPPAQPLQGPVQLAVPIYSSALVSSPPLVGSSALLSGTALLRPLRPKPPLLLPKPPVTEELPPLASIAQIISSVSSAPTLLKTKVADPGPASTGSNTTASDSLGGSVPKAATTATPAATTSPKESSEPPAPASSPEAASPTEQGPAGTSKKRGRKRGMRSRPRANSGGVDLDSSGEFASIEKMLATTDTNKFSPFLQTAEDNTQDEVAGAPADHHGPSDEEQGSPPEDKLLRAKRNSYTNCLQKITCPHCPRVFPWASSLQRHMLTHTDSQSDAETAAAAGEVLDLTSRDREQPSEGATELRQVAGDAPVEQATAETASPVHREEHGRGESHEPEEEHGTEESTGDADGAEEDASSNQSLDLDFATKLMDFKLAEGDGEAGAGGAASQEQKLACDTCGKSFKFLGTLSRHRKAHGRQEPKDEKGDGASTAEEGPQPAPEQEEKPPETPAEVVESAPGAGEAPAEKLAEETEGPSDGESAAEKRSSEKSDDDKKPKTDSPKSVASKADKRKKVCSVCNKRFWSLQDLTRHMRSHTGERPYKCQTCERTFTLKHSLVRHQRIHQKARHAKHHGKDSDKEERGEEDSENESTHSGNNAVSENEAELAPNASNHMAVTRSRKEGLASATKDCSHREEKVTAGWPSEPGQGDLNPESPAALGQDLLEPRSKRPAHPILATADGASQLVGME", "probe-labelled cysteine peptide fold change": -0.104},
      {"target": "SCAPER_Q9BY12_336_DSLHSCDHPLAEK (UniProt Q9BY12)", "sequence (Q9BY12 whole entry, looked up)": "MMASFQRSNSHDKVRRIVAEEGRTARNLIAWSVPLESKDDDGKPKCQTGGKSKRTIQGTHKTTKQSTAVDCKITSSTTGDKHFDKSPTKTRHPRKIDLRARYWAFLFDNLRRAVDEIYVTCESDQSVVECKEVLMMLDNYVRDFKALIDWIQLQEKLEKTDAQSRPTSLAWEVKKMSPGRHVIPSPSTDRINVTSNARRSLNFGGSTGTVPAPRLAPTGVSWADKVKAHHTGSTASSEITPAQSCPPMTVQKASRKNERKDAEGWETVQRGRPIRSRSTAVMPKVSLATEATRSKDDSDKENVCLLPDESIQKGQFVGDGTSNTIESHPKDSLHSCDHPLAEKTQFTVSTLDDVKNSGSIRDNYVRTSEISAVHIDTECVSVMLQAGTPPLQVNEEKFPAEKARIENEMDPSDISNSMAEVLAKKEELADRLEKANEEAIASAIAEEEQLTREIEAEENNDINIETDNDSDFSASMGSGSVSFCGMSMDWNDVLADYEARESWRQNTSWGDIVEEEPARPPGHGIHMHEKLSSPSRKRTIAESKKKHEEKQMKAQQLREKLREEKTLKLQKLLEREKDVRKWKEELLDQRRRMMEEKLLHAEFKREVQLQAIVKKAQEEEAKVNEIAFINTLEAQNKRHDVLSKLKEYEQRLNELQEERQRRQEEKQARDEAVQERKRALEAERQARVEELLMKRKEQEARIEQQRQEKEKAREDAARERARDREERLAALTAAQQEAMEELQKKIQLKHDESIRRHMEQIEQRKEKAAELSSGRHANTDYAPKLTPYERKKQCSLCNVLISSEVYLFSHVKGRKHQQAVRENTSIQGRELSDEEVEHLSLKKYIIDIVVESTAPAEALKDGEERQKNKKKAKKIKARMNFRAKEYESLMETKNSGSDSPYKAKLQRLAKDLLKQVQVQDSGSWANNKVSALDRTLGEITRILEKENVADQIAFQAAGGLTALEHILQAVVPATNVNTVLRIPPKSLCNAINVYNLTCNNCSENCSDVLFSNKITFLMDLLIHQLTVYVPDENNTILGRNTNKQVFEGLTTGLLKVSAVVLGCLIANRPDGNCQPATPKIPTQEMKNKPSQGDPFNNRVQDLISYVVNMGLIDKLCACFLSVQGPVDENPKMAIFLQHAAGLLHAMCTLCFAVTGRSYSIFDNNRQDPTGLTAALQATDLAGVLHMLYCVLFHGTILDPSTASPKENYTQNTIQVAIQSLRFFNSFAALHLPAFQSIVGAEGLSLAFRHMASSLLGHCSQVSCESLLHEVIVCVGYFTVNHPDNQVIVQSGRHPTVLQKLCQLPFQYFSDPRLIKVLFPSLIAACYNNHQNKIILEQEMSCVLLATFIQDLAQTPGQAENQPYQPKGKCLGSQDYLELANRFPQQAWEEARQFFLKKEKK", "probe-labelled cysteine peptide fold change": -0.0351},
      {"target": "SCAF11_Q99590_566_VYQPVSCPLSDLSENVESVVNEEK (UniProt Q99590)", "probe-labelled cysteine peptide fold change": -0.0494},
      {"target": "SND1_Q7KZF4_96_EVCFTIENK (UniProt Q7KZF4)", "probe-labelled cysteine peptide fold change": 0.00729},
      {"target": "SCFD2_Q8WU76_507_ALAQVFCEESGLSPLLQK (UniProt Q8WU76)", "sequence (Q8WU76 whole entry, looked up)": "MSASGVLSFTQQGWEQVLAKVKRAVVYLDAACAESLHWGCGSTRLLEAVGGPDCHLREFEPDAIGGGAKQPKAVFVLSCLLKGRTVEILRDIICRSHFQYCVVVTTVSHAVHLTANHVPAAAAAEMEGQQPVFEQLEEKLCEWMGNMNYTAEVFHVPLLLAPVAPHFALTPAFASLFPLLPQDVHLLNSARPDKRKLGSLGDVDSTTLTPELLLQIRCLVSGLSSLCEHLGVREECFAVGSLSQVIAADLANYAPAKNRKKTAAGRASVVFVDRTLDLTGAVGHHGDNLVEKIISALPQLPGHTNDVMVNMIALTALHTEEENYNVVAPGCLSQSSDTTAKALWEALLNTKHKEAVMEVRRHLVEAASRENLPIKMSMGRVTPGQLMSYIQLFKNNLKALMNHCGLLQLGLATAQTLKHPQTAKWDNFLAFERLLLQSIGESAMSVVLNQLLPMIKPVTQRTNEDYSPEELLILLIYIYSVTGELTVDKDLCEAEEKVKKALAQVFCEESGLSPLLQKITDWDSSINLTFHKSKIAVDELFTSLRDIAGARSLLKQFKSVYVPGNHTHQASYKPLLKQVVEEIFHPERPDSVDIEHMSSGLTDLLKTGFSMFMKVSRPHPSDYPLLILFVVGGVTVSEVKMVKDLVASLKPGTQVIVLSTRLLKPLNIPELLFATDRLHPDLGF", "probe-labelled cysteine peptide fold change": 0.0961},
      {"target": "RUBCNL_Q9H714_641_QCFQSSECPR (UniProt Q9H714)", "probe-labelled cysteine peptide fold change": 0.144},
      {"target": "SCAF11_Q99590_553_TDVCTVHLPNDFPTCLTSESK (UniProt Q99590)", "probe-labelled cysteine peptide fold change": 0.0519},
      {"target": "SFMBT2_Q5VUG0_796_CPPTKPEGTEDTKQEEEERLVLESNPLEWTVTDVVR (UniProt Q5VUG0)", "probe-labelled cysteine peptide fold change": -0.043},
      {"target": "SIRT5_Q9NXA8_293+303_FHFQGPCGTTLPEALACHENETVS (UniProt Q9NXA8)", "sequence (Q9NXA8 whole entry, looked up)": "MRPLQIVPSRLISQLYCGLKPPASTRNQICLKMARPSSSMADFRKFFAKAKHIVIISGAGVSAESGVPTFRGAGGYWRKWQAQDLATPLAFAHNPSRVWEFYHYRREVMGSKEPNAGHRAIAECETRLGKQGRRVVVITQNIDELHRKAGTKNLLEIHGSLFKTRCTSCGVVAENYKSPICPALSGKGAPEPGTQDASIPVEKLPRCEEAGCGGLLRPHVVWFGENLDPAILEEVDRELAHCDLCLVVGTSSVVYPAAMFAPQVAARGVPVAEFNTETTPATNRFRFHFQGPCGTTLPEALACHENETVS", "probe-labelled cysteine peptide fold change": 0.203},
      {"target": "RTRAF_Q9Y224_19_LTALDYHNPAGFNCK (UniProt Q9Y224)", "probe-labelled cysteine peptide fold change": 0.414},
      {"target": "RTN3_O95197-3_46_SCSSSCAVHDLIFWR (UniProt O95197)", "sequence (O95197 whole entry, looked up)": "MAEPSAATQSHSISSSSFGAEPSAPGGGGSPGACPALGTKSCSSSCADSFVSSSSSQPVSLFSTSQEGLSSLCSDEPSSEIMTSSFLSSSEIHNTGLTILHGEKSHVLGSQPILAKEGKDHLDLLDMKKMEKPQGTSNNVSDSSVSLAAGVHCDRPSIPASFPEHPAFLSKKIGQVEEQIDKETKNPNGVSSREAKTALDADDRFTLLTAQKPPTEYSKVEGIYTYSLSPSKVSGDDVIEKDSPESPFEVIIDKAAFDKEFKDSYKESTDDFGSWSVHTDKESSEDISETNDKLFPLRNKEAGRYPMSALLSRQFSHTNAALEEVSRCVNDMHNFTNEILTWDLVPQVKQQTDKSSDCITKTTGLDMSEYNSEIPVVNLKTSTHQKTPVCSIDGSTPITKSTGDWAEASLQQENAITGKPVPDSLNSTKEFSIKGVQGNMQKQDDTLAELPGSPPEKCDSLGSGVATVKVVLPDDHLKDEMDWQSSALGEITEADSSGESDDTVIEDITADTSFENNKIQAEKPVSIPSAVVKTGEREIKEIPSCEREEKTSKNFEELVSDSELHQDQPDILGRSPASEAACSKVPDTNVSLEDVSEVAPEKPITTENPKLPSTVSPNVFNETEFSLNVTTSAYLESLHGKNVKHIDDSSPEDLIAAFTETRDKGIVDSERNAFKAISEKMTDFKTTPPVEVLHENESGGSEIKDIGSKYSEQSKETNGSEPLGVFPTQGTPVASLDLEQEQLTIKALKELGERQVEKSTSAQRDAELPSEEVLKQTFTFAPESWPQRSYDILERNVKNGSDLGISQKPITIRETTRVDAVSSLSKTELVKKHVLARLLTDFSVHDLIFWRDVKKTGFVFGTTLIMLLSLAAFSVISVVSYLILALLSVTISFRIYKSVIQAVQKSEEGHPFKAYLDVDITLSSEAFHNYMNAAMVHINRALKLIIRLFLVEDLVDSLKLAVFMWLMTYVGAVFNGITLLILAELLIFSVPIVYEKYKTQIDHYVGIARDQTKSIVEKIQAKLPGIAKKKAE", "probe-labelled cysteine peptide fold change": -0.00795}
    ]}
  ]
}
